CIT2-GFP yeast: modulators of TOR pathway CIT2-GFP in S. cerevisiae | S. cerevisiae CIT2-GFP strain, flow cytometry, 3 h; 100 means same as DMSO wells | GFP response vs DMSO, % at 10 µM | 0.065% of 320,000 active;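 active = GFP response relative to DMSO above a set limit, near the screen mean plus 3 SD, cut at about 150% in these data; inconclusive = Fewer than 70 cells measured for a yeast strain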;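 also: ratio of well median GFP fluorescence to mean of DMSO wells on the plate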
LAP4-GFP MLPCN: alters LAP4-GFP fluorescence in TOR pathway yeast screen; S. cerevisiae LAP4-GFP multiplex, flow cytometry GFP, 3 h; median GFP as percent of DMSO wells; GFP response vs DMSO, % at 10 µM; 0.34% of 320,000 active; AID 2023;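 active = GFP response vs DMSO above a set limit, about the screen mean plus 3 SD, cut at about 150% in these data; inconclusive = under 70 cell events counted for the yeast strain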
RPL19A-GFP yeast: yeast TOR pathway RPL19A-GFP modulation. S. cerevisiae RPL19A-GFP strain, flow cytometry, 3 h; active compounds read low. 0.3% of 330,000 active. percent response vs DMSO, % at 10 µM;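 active = percent response vs DMSO below 50%; inconclusive = fewer than 70 events counted for the yeast strain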;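 also: median channel GFP fluorescence of the barcoded RPL19A-GFP strain; lower means less RPL19A-GFP as with rapamycin TOR inhibition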
MEP2-GFP yeast: alters MEP2-GFP fluorescence in TOR pathway yeast screen | S. cerevisiae MEP2-GFP strain, flow cytometry GFP, 3 h; 100% = DMSO control level | GFP response vs DMSO, % at 10 µM | 0.51% of 330,000 active | AID 2016;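 active = GFP response versus DMSO above a set limit, roughly screen mean plus 3 SD, cut at about 180% in these data; inconclusive = fewer than 70 cells counted for a yeast strain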;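 also: median GFP fluorescence of the barcode-gated MEP2-GFP cells per well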
AGP1-GFP MLPCN: yeast TOR pathway AGP1-GFP modulation | S. cerevisiae AGP1-GFP multiplex flow cytometry, 3 h; GFP as percent of DMSO wells | GFP response vs DMSO, % at 10 µM | 0.02% of 320,000 active | AID 2066;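 active = GFP response relative to DMSO above a set limit, near screen average plus 3 SD, cut at about 150% in these data; inconclusive = fewer than 70 cells counted for the yeast strain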;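 also: median GFP channel fluorescence of the gated AGP1 strain per well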
VLA-4 inh: inhibition in a human VLA-4 binding assay; P13612; VLA-4 expressing cells, ligand binding flow cytometry; inhibition, % (about 7 µM as worked out from the volumes in the protocol); 0.2% of 330,000 active; AID 2557; in the data active = inhibition above about 50%
Target sequence (P13612 whole entry, looked up): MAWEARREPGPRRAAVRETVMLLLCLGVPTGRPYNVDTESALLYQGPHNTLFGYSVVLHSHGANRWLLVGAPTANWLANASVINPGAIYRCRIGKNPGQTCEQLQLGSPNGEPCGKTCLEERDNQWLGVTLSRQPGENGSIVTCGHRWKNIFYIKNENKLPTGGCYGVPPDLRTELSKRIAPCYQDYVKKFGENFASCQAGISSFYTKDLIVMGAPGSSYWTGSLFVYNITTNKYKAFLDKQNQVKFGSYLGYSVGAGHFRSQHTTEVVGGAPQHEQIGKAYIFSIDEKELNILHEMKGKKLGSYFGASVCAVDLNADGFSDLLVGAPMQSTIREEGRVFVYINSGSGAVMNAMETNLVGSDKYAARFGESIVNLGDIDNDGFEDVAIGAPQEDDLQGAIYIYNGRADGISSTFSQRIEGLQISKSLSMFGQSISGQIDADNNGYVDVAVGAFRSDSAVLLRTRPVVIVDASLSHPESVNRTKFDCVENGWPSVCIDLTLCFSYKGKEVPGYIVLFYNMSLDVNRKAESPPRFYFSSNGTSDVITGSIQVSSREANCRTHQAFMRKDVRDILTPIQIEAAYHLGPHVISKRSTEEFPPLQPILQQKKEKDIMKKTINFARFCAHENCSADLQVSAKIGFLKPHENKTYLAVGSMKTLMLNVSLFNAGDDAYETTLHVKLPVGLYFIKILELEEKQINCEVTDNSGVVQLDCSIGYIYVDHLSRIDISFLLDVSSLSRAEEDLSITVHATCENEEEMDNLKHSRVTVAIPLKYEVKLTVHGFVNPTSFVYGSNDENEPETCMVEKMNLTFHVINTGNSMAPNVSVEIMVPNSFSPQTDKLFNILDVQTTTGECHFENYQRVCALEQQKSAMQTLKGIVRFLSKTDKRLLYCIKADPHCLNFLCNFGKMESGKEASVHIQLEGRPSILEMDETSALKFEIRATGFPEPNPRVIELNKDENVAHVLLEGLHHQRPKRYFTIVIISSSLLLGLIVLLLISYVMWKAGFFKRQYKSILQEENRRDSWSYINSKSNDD
Each line names hits and unclear results; the compound was inactive in the other large screens; [ ] = dose if it differs, or a comment. Shown are actives, neighbours in structure and some others; about 1.1% of the full set was active somewhere.

O=C1C2=C(NC(=S)NC2c2ccc(Cl)cc2)NC(c2ccc(Cl)cc2)N1c1ccc(Cl)cc1 (centres undefined)	CIT2-GFP yeast inconclusive, LAP4-GFP MLPCN inconclusive, MEP2-GFP yeast 391[may fluoresce violet], AGP1-GFP MLPCN inconclusive
CC1(C(=O)OCc2cc(=O)n3cc(Br)ccc3n2)CC1(Cl)Cl (centres undefined)	LAP4-GFP MLPCN 164
O=C(NCC(c1ccco1)N1CCCCC1)c1ccc([N+](=O)[O-])s1 (centres undefined)	none
COCCCN1C(=O)C2C(C(=O)Nc3cc(C)cc(C)c3)C3C=CC2(O3)C1C(=O)NC1CCCCC1 (centres undefined)	MEP2-GFP yeast 217
CCN(CC)c1ccc2cc(C(C)=O)c(=O)oc2c1	CIT2-GFP yeast inconclusive, RPL19A-GFP yeast 19[may fluoresce violet], MEP2-GFP yeast 311[may fluoresce violet] (no result: AGP1-GFP MLPCN)
COc1ccc(CCn2c(=N)c(C(=O)NCC3CCCO3)cc3c(=O)n4ccccc4nc32)cc1OC (centres undefined)	none
CCOc1ccccc1N(C)S(=O)(=O)c1ccc2c(c1)N(C(C)=O)CCO2	none
CC[C@]12c3[nH]c4ccccc4c3CCN1C(=O)C(CC(=O)NCc1ccc(OC)c(OC)c1)C[C@@H]2C(=O)N1CCN(C(=O)C2CC2)CC1 (some centres undefined)	none
COc1ccc(NC(=O)c2cnc(SC)nc2)cc1	none
CCN(CC(=O)Nc1c(F)cccc1F)C(=O)c1ccc2ncsc2c1	none
Cc1ccc(Nc2cc(C)nn2-c2nc(C)cc(=O)[nH]2)cc1	LAP4-GFP MLPCN 152
Cc1onc(-c2ccccc2Cl)c1C(=O)Nc1cccc2cccnc12	CIT2-GFP yeast inconclusive, RPL19A-GFP yeast 16[may fluoresce violet], MEP2-GFP yeast 355[may fluoresce violet], AGP1-GFP MLPCN inconclusive
Cc1ccc(CNC(=O)c2cc3c(=O)n4ccccc4nc3n(CC3CCCO3)c2=N)cc1 (centres undefined)	CIT2-GFP yeast inconclusive, MEP2-GFP yeast 221[may fluoresce violet]
CCOc1ccc2noc3c2c1C(=O)c1ccccc1-3	LAP4-GFP MLPCN 247
Cn1cnnc1SCC(=O)Nc1ccc(S(N)(=O)=O)cc1	none
CC(C)[C@H](NC(=O)c1ccco1)C(=O)OCC(=O)Nc1cccc(F)c1	none
CC(=O)/C(=N\Nc1ccccc1)Sc1cccc2cccnc12	none
O=C(O)C(Cc1ccc(Cl)cc1)Sc1nc2ccccc2[nH]1 (centres undefined)	none
OC(COc1ccccc1CNCc1cccnc1)CN1CCc2ccccc2C1 (centres undefined)	CIT2-GFP yeast inconclusive, MEP2-GFP yeast 588[may fluoresce violet]
COc1ccc2c(c1)cc(C(=O)N[C@@H](Cc1ccccc1)C(=O)N[C@@H](C)C(=O)O)n2C	none
CN1CCN(C(=O)/C(=C/c2ccccc2Cl)NC(=O)c2ccccc2)CC1	CIT2-GFP yeast inconclusive, MEP2-GFP yeast 475[may fluoresce violet]
Cc1ccc(NC(=O)C2C3C=CC4(O3)C2C(=O)N(CCN2CCOCC2)C4C(=O)NC2CCCCC2)cc1C (centres undefined)	none
O=C(COc1ccccc1[N+](=O)[O-])Nc1ccc(Br)cc1	CIT2-GFP yeast inconclusive, MEP2-GFP yeast 605[may fluoresce violet]
CCCCCCNC(=O)c1cn(CC)c2cc(N3CCN(C)CC3)c(F)cc2c1=O	none
O=C(O)CCN=CC1=C(O)CC(c2ccccc2)CC1=O (centres undefined)	none
CCOC(=O)c1ccc(N=Cc2nc3ccccc3n2C)cc1	none
Cc1ccc(S(=O)(=O)NCC(=O)OCC(=O)Nc2cccc(S(=O)(=O)N3CCOCC3)c2)cc1	none
Cc1cccn2c(=O)c3cc(C(N)=S)c(=N)n(CCCN4CCOCC4)c3nc12	RPL19A-GFP yeast 25
COCCCn1c(=N)c(C(N)=S)cc2c(=O)n3cccc(C)c3nc21	none
Nc1cc(N)nc(SCC(=O)N2CCc3ccccc32)n1	MEP2-GFP yeast 175 (no result: AGP1-GFP MLPCN)
O=C(/C(=C/c1ccccc1)n1cncn1)c1ccc(Cl)cc1Cl	LAP4-GFP MLPCN 151
Cc1ccc(NC(=O)c2sc3nc(C)cc(C)c3c2N)cc1	CIT2-GFP yeast inconclusive, RPL19A-GFP yeast 36.2[may fluoresce violet], MEP2-GFP yeast 340.4[may fluoresce violet], AGP1-GFP MLPCN inconclusive
O=C(CCc1nc(-c2ccccc2Cl)no1)NC1CCCCC1	none
CCC(NC(=S)NCc1ccc(F)cc1)c1ccc(C(C)C)cc1 (centres undefined)	none
Cc1cc(Cl)ccc1N=c1ssnc1Cl	LAP4-GFP MLPCN 157
O=C(CN1CCN(Cc2ccccc2Cl)C1=O)NC1CCCCCCC1	MEP2-GFP yeast 208 (no result: RPL19A-GFP yeast)
Cc1nnc2sc(SCC(=O)Nc3nccs3)nn2c1=O	CIT2-GFP yeast inconclusive, RPL19A-GFP yeast 22[may fluoresce violet], MEP2-GFP yeast 235[may fluoresce violet], AGP1-GFP MLPCN inconclusive
O=C(Nc1ccc(Br)cc1)C1C2C=CC3(O2)C1C(=O)N(CCN1CCOCC1)C3C(=O)NC1CCCCC1 (centres undefined)	CIT2-GFP yeast inconclusive, MEP2-GFP yeast 438[may fluoresce violet]
N=c1c(C(=O)NC2CCCC2)cc2c(=O)n3ccccc3nc2n1CC1CCCO1 (centres undefined)	CIT2-GFP yeast inconclusive, RPL19A-GFP yeast inconclusive, MEP2-GFP yeast 202[may fluoresce red and violet], AGP1-GFP MLPCN inconclusive
Cc1cc(NC(=O)OC2CCCCC2)ccc1[N+](=O)[O-]	none
CC(=O)Nc1ccc(/C=C/c2nc(-c3ccccc3O)n[nH]2)cc1	none
CC(C)OCCCn1c(=N)c(S(=O)(=O)c2ccccc2)cc2c(=O)n3ccccc3nc21	none
CN(C)/C=C/C(=O)/C=C/c1cn(-c2ncc(C(F)(F)F)cc2Cl)c2ccccc12	CIT2-GFP yeast inconclusive, RPL19A-GFP yeast 41[may fluoresce violet], MEP2-GFP yeast 232[may fluoresce violet], AGP1-GFP MLPCN inconclusive
COc1ccccc1CNC(=O)CN(C)Cc1ccc(SC)cc1	none
Cc1ccc(S(=O)(=O)c2cc3c(=O)n4ccccc4nc3n(CCCN3CCOCC3)c2=N)cc1C	CIT2-GFP yeast inconclusive, RPL19A-GFP yeast 41.0[may fluoresce violet], AGP1-GFP MLPCN inconclusive
COc1ccc(OC)c(C2C(C(=O)Nc3nc4ccccc4s3)=C(C)NC3=C2C(=O)CCC3)c1 (centres undefined)	MEP2-GFP yeast 183
Cn1cnc(NCc2ccccc2)c1[N+](=O)[O-]	none
O=C(c1ccc(F)cc1)c1cc2ccc(O)cc2oc1=O	none
O=[N+]([O-])c1ccccc1C1Nc2cccc3cccc(c23)N1	CIT2-GFP yeast inconclusive, MEP2-GFP yeast 476[may fluoresce violet]
N=c1c(C(=O)NCCN2CCOCC2)cc2c(=O)n3ccccc3nc2n1CCCN1CCOCC1	CIT2-GFP yeast inconclusive, MEP2-GFP yeast 247[may fluoresce violet], AGP1-GFP MLPCN inconclusive
Cc1onc(-c2ccccc2)c1C(=O)N1CCCN(C(=O)c2c(-c3ccccc3)noc2C)CC1	none (no result: CIT2-GFP yeast)
C=CCNC(=O)N1CCCC(N2CCN(c3ccccc3OC)CC2)C1 (centres undefined)	none
CCCN(CCC)CCNC(=O)C1CC(=O)N(c2ccc(OC)cc2)C1c1ccc(OC)cc1 (centres undefined)	none
